Measurements as given in PubChem BioAssay (NCATS).
Inconclusive results are not listed. Activity calls are given as the source filed them. Calls come from the whole dose curve; as a rule, active = well fitted cell-killing curve with a large enough effect; inconclusive = small, poorly fitted or top-dose-only effect; inactive = flat fitted curve, though single readings scatter.

Assay: qHTS of pediatric cancer cell lines to identify multiple opportunities for drug repurposing: Primary screen for control Hh wild type fibroblast cells (AID 1347106);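 note: a drop in luminescence marks cytotoxicity and a rise apparent proliferation; nearly all actives have a fitted effect of over 55% in size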
Conditions: Hh wild-type fibroblast viability, CellTiter-Glo luminescence, 48 h; series mostly up to 46 µM; activity change, negative = cytotoxic: at the top concentration
Source text: Drug repurposing or repositioning has been offered as a strategy for drug development in oncology programs. This approach has special potential for childhood cancers and other rare or orphan diseases, where the expected return on new drug development has been a disincentive to pharmaceuticals.
In this project we exploit the poly-pharmacology of drugs to discover new indications via phenotypic screening of a panel of 19 well-characterized cell lines derived from solid tumors seen in children and adolescents. The goal is to identify approved drugs with previously unrecognized anticancer properties that has the potential to reveal new mechanisms and biological processes involved in carcinogenesis or drug resistance. We employed a titration-based paradigm (quantitative high-throughput screening or qHTS), where all compounds were tested at multiple concentrations for their effect on cell viability. Concentration-response curves (CRCs) were derived directly from the primary screen, and both potency and efficacy values were used to identify compounds with robust bioactivity profiles. We screened the NIH Chemical Genomics Center (NCGC) Pharmaceutical Collection (NPC) and Mechanism Interrogation Plate (MIPE) small molecule collections of approved and investigational compounds against these cell lines; and measured metabolically active cells after 48 hours of compound treatment as a proxy for cell viability.
Assay Submitter: Nathalia J. Martinez, National Center for Advancing Translational Sciences, National Institutes of Health, Rockville, MD, USA; email: natalia.martinez@nih.gov
[1] Shen, M et al. Quantitative high-throughput phenotypic screening of pediatric cancer cell lines identifies multiple opportunities for drug repurposing. Oncotarget 2017 Dec 19;9(4):4758-4772. PMID 29435139.
The cells were obtained from University of North Carolina (UNC), Pediatric Preclinical Testing Program (PPT), and Coriell Institute (CI).
qHTS cell viability assay:
Cells were assayed in growth media at a density of 500-1,000 cells/well. Five microliters of cells were dispensed into 1,536-well, white, solid-bottom, TC-treated plates (Greiner Bio One) using a multidrop dispenser and incubated at 37 degrees C, 5% CO2, under a humidified atmosphere for 5 hours. Twenty-three nanoliters of compounds and controls (neutral control DMSO or positive control bortezomib at final concentration of 2.3 µM) were subsequently transferred by Kalypsys pintool. For primary screens, the MIPE collection was tested at 11-point dilutions (final concentrations range from 0.78 nM to 46 µM) and the NPC collection at 8-point dilutions (final concentrations range from 0.59 nM to 46 µM). Compounds tested in follow-up screens were assayed at 11-point dilutions. Cells were incubated for 48 hours, followed by addition of 3 µL of CellTiter-Glo (Promega). After a 15 min incubation at room temperature, samples were analyzed for luminescence intensity using a ViewLux High-throughput CCD imager equipped with clear filters.
% is set by controls: 0 for no effect and ±100 for the full control effect.

| Structure (SMILES) | activity change, negative = cytotoxic | outcome |
| --- | --- | --- |
| CCCN(CCC)CCc1cccc2c1CC(=O)N2 | 7.46% (inactive) | – |
| CN(C)CCOC(=O)COc1ccc(Cl)cc1 | 10.8% (inactive) | – |
| COC(=O)[C@@H](N)Cc1ccc(O)c(O)c1 | 5.69% (inactive) | – |
| CN=C(NC#N)NCCSCc1nc[nH]c1C | 0.691% (inactive) | – |
| COc1ccc(CCN(C)CCCC(C#N)(c2cc(OC)c(OC)c(OC)c2)C(C)C)cc1OC (stereo not given) | -8.54% (inactive) | – |
| Cc1ccc(S(=O)(=O)NC(=O)NN2CCCCCC2)cc1 | 12.7% (inactive) | – |
| Nc1c2c(nc3ccccc13)CCCC2O (stereo not given) | -3.16% (inactive) | – |
| COc1cc(Cc2cnc(N)nc2N)cc(OC)c1OC | 9.52% (inactive) | – |
| NC(=O)c1ncn([C@@H]2O[C@H](CO)[C@@H](O)[C@H]2O)c1O | 4.36% (inactive) | – |
| CC(C)(Oc1ccc(CCNC(=O)c2ccc(Cl)cc2)cc1)C(=O)O | 7.09% (inactive) | – |
| CCCCCN(CCCCC)C(=O)C(CCC(=O)O)NC(=O)c1ccc(Cl)c(Cl)c1 (stereo not given) | 0.712% (inactive) | – |
| c1cc(CN2CCCCC2)cc(OCCCNc2nc3ccccc3s2)c1 | -2.7% (inactive) | – |
| Cc1nc2sccn2c(=O)c1CCN1CCC(=C(c2ccc(F)cc2)c2ccc(F)cc2)CC1 | 5.23% (inactive) | – |
| CCCOc1ccccc1-c1nc2n[nH]nc2c(=O)[nH]1 | -10.1% (inactive) | – |
| CNC1(C)C2CCC(C2)C1(C)C (stereo not given) | 9.66% (inactive) | – |
| FC(F)(F)c1ccccc1-n1ccnc1 | 0.149% (inactive) | – |
| Brc1c(NC2=NCCN2)ccc2nccnc12 | 2.96% (inactive) | – |
| OCCN1CCN(CC/C=C2/c3ccccc3Sc3ccc(C(F)(F)F)cc32)CC1 | 0.439% (inactive) | – |
| c1ccc2c(c1)CCCC2C1=NCCN1 (stereo not given) | 8.69% (inactive) | – |
| COCCc1ccc(OCC(O)CNC(C)C)cc1 (stereo not given) | 1.86% (inactive) | – |

| Structure (SMILES) | activity change, negative = cytotoxic | outcome |
| --- | --- | --- |
| Cc1ccc(/C(=C\CN2CCCC2)c2ccccn2)cc1 | 0.981% (inactive) | – |
| CC(=O)OCC1=C(C(=O)O)N2C(=O)[C@@H](NC(=O)Cc3cccs3)[C@H]2SC1 | 6.76% (inactive) | – |
| CCCCOCCOCCOCc1cc2c(cc1CCC)OCO2 | – | inactive |
| Nc1nc(N)c2nc(-c3ccccc3)c(N)nc2n1 | 0.992% (inactive) | – |
| CC(C)NNC(=O)c1ccncc1 | -4.83% (inactive) | – |
| CO[C@@]1(NC(=O)CSCC#N)C(=O)N2C(C(=O)O)=C(CSc3nnnn3C)CS[C@@H]21 | -1.38% (inactive) | – |
| CCCN(CCC)C(=O)C(CCC(=O)O)NC(=O)c1ccccc1 (stereo not given) | 8.7% (inactive) | – |
| CN(C(=O)CCCOc1ccc2[nH]c(=O)ccc2c1)C1CCCCC1 | -1.66% (inactive) | – |
| CC(C)(C)NCC(O)c1cc(O)cc(O)c1 (stereo not given) | -10.7% (inactive) | – |
| CNCCCN1c2ccccc2CCc2ccccc21 | -8.58% (inactive) | – |
| CCN(CC)CCNC(=O)c1ccc(NC(C)=O)cc1 | 14% (inactive) | – |
| NC1=NCC2c3ccccc3Cc3ccccc3N12 (stereo not given) | 0.291% (inactive) | – |
| CN1C(=O)CC[C@H]1c1cccnc1 | 0.0069% (inactive) | – |
| C[N+](C)(C)CCOC(=O)CCC(=O)OCC[N+](C)(C)C | 10.9% (inactive) | – |
| Cc1nnc(SCC2=C(C(=O)O)N3C(=O)[C@@H](NC(=O)Cn4cnnn4)[C@H]3SC2)s1 | -2.54% (inactive) | – |
| Cc1nc2c([nH]1)c(=O)n(C)c(=O)n2Cc1ccco1 | 10.8% (inactive) | – |
| O=C(CCCN1CCC(O)(c2cccc(C(F)(F)F)c2)CC1)c1ccc(F)cc1 | -1.9% (inactive) | – |
| CCN(Cc1ccncc1)C(=O)C(CO)c1ccccc1 (stereo not given) | 4.42% (inactive) | – |
| CCN(CC)CCOCCOC(=O)C1(c2ccccc2)CCCC1 | 12.6% (inactive) | – |
| NC/C=C/C(=O)O | 11.1% (inactive) | – |
